# Assay results: PubChem BioAssay (NCI)
# Compounds without any hit were thinned out: in the full panel of roughly 83,000, 20% have a hit.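 How to read the values: 0–100, growth inhibition (40 = 60% inhibited); 0, no net growth; -100 to 0, cell death (-40 = 40% of starting cells died; -100 = all dead).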 Unmarked numbers belong to inactive results. Activity calls are given as the source filed them.
# Tested on: PC-3 prostate
# Test: NCI-60 one-dose screen, 48 h (100 = growth as untreated, 0 = no growth, -100 = all killed)
# Conditions: 10 µM
# Protocol: Growth inhibition of the PC-3 human tumor cell line is measured as a screen for anti-cancer activity. Cells are grown in 96 well plates and exposed to the test compound for 48 hours. Compounds are tested at a single concentration, which is 10^-5 M for most compounds. The reported endpoint is percent growth (GI% or GIPRCNT), where numbers from 0 - 100% represent growth inhibition, and numbers from -100% - 0 represent cell death. For example, a value of 40 represents 60% growth inhibition. A value of 0 means no net growth occurred over the course of the experiment. A value of -40 indicates 40% of cells at the beginning of the experiment died by the end of the experiment. A value of -100 means all cells are dead at the end of the experiment.
# NCI-60 Human Tumor Cell Lines Screen was performed using the standard one-dose NCI protocol, which is described in more detail at https://dtp.cancer.gov/discovery_development/nci-60/default.htm.
# Compounds with GIPRCNT values below 10 were considered active. Activity score was based on GIPRCNT using the following formula: […]
# Score is 0 for GIPRCNT values of 100 or above, 50 for GIPRCNT values of 0, and 100 for GIPRCNT values of -100.
row,SMILES,growth
1,O=C(Nc1ccc(OCc2nnc(-c3ccccc3)o2)c(F)c1)Nc1ccc(Cl)c(Cl)c1,55.6%
2,COc1ccc2c(c1)/C(=C/c1cc(OC)c(OC)c(OC)c1)C(=O)N2C,38.3%
3,Cc1ccc(/C(CS(=O)(=O)c2ccc(C)cc2)=N\O)cc1,94.3%
4,CCN(CC)CCOC(=O)c1ccc(NC(=O)Nc2cccc(Cl)c2)cc1,94.7%
5,O=C1/C(=C/c2ccc(O)cc2)Oc2ccc(Cl)cc21,95.1%
6,Cc1nnc2c3nnc(-c4ccc(Cl)cc4)n3c3ccccc3n12,91.8%
7,COc1ccc(Cn2cc3c(c2-c2ccccc2)CC(C)(C)c2cnoc2-3)cc1,28.8%
8,CC(=O)Nc1ccc(Sc2ccc(NC(C)=O)cc2)cc1,65.5%
9,CC(C)/C(=N/O)c1ccccc1,102%
10,CCCCCCCCCCN=C(c1ccc(N(C)C)cc1)c1ccc(N(C)C)cc1,30.7%
11,CCC(OC(=O)CC(C)C)c1ccccc1 (stereo not given),94.8%
12,O=C(NNC(=O)c1ccncc1)Nc1ccc([N+](=O)[O-])cc1,103%
13,C/C(=N\NC(=O)c1sc(=S)n(C)c1N)c1cc2ccccc2o1,45.5%
14,COc1ccc(C(=O)/C=C/c2cc(-c3ccc(OC)c(OC)c3)n[nH]2)cc1OC,-36.2% (active)
15,NC1CCC(Nc2nc(NCc3cc(Cl)ccc3O)c3ncn(C4CCCC4)c3n2)CC1 (stereo not given),-8.24% (active)
16,CCSc1nc2c([nH]1)c(=O)n(C)c(=S)n2C,101%
17,COC(=O)c1cnc2c(c1)Oc1ccccc1-c1ccnn1-2,94.3%
18,COc1ccc(C2C=C(c3ccc(Cl)c(Cl)c3)N=C3SC(C)=CN32)cc1 (stereo not given),90.5%
19,O=C(Nc1cccc(Cl)c1)Nc1cc2ncncc2cc1OCc1cccc(F)c1,9.57% (active)
20,COc1ccccc1CNCCCN1C(=O)c2ccc3c4c(ccc(c24)C1=O)C(=O)N(CCCNCCNCCCN)C3=O,42.1%

row,SMILES,growth
1,CCc1nn2c(-c3cc(OC)c(OC)c(OC)c3)c(-c3cc(OC)c(OC)c(OC)c3)nc2s1,82.9%
2,COC(=O)CCCCCCCCC(C)c1ccc(C(C)=O)cc1 (stereo not given),106%
3,COc1cc(C(c2c[nH]c3ccccc23)N2CCCC2)ccc1OCc1ccccc1 (stereo not given),55.1%
4,COc1cc(/C=C/C(=O)c2cc(-c3ccccc3)ccc2O)cc(OC)c1OC,49.4%
5,CCCOCC(O)CNCCN (stereo not given),83.4%
6,Cc1ccc(C(=O)O)c(N)c1C,94.6%
7,CN(C)c1ccc2c(c1)OC(N)=C(C#N)C2c1ccc2c(c1)CCO2 (stereo not given),24.1%
8,COc1ccc(/C=C2\CCC3C(CCCC34OCCO4)C2=O)cc1 (stereo not given),86.4%
9,COC(=O)c1cnc2c(c1)Oc1ccc(Cl)cc1-c1cc(C)nn1-2,95.1%
10,Cc1ccc(-n2c(-c3cc4c([nH]c5ccccc54)c(-c4cccc(O)c4)n3)n[nH]c2=S)cc1,19.4%
11,FC(F)(F)c1ccc(-c2cnc(Cl)nc2NC2CCCCCC2)cc1,1.08% (active)
12,CCCc1c(CC)c(=N)c2ccccc2n1C,67.4%
13,O=C(NNc1nc(N2CCCC2)nc(N2CCCC2)n1)c1ccccc1,101%
14,Fc1ccc(-c2cc(C(Cl)Cl)no2)cc1,93%
15,Nc1c(C(=O)NC2CCCCC2)sc2nc3c(cc12)C(=O)CCC3,92.4%
16,COc1cc(-c2nc3ccccc3[nH]2)ccc1OCC(=O)N=Nc1c(O)[nH]c2ccccc12,64%
17,O=C(Nc1cccc(C(F)(F)F)c1)C(Cl)Cl,95.1%
18,CCCCOCCOCCOCc1cc2c(cc1Br)OCO2,93.2%
19,CC(C)/C=N/NC(N)=S,55.1%
20,Cc1nc2ccc(-n3c(-c4ccc(Cl)cc4)nc4ccccc4c3=O)cc2n1Cc1ccccc1,58.6%
